The source of these data is PubChem BioAssay AID1851 (National Center for Advancing Translational Sciences (NCATS), 2009).

The campaign covered roughly 16,000 compounds. About 5,700 (36%) were called active. Not shown: some 24% with an inconclusive outcome. Calls follow the shape of the dose curve; as a rule, active = well fitted curve in the direction sought with a large enough effect; inconclusive = small, poorly fitted or top-dose-only effect, or effect the other way; inactive = no such curve, though single readings can be large or run the other way. The list shows a part of the results.
% is scaled to controls: 0 for no effect and ±100 for the full control effect.

Chain of Cytochrome P450 1A2 (Homo sapiens) (P05177 whole entry, looked up): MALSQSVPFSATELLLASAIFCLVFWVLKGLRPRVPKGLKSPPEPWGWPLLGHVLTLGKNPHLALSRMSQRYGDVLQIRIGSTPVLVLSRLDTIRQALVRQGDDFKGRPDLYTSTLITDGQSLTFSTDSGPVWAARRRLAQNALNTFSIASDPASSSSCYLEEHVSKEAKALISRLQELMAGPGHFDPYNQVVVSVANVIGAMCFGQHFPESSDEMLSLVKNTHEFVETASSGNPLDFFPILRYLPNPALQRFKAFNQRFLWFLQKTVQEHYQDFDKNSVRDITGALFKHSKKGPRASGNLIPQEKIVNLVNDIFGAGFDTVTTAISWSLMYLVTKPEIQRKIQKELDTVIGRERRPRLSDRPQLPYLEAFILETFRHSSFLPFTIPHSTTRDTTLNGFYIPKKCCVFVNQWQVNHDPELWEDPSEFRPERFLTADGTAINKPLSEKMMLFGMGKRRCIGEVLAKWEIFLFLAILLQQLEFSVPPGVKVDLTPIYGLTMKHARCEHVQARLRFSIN

This assay has as its target Cytochrome P450 1A2 (Homo sapiens) (UniProt P05177). The assay is described as follows: Cytochrome panel assay with activity outcomes. The conditions noted are these: recombinant CYP, pro-luciferin dealkylation, luminescence, p450-cyp1a2; series mostly up to 57.1 µM. The method, then:
The P450 gene superfamily is involved in the metabolism and clearance of xenobiotics. This assay used various human CYP P450 isozymes to measure the dealkylation of various pro-luciferin substrates to luciferin. The luciferin is then measured by luminescence after the addition of a luciferase detection reagent. Pro-luciferin substrate concentration in the assay was equal to its KM for its CYP P450 isozyme. Inhibitors and some substrates limit the production of luciferin, and decrease measured luminescence.
NCGC Assay Protocol Summary:
1, Reagent, 2 uL, Isozyme and Pro-Luciferin
2, Library compounds, 23 nl, 40 uM to 0.24 nM dilution series
3, Controls, 23 nl, Isozyme specific inhibitor
4, Reagent, 2 uL, NADPH regeneration solution
5, Incubation time, 60 min, Isozyme specific temperature
6, Reagent, 4ul, Detection reagent
7, Incubation time, 20 min, Isozyme specific temperature
8, Detection, 1 sec, ViewLux luminescent read
The luciferase-based P450-GloTM Screening Systems were obtained from Promega (Madison, WI) for CYP 1A2 (V9770), CYP 2C9 (V9790), CYP2 C19 (V9880), CYP 2D6 (V9890), and CYP 3A4 Luciferin-PPXE (V9910) and were adapted for 1,536-well microplates and an automated protocol. The control compounds furafylline for 1A2 (F124), sulfaphenazole for CYP 2C9 (S0758), ketoconazole for CYP 2C19 (K1003), quinidine for 2D6 (Q3625), and ketoconazole for 3A4 (K1003) were purchased from Sigma Aldrich (St. Louis, MO). Recombinant P450 enzymes were obtained from baculovirus constructs expressed in insect cells (BD/Gentest).
Medium-binding white solid Kalypsys plates used. Mixtures kept on ice. 1A2: 10 nM 1A2, 100 uM Luc-ME, 100 mM KPO4; 2C9: 10 nM 2C9, 100 uM Luc-H, 25 mM KPO4; 2C19: 5 nM 2C19, 10 uM Luc-H EGE, 50 mM KPO4; 2D6: 5 nM 2D6, 30 uM Luc-ME EGE, 100 mM KPO4; 3A4: 10 nM, 25 uM Luc-PPXE. All amounts are reflected in their final concentration, working concentration is 2x.
NADPH regeneration solution: 1.3 mM NADP+, 3.3 mM glucose-6-phosphate, 3.3 mM MgCl2, 0.4 U/mL glucose-6-phosphate dehydrogenase for all isozymes, 200 mM KPO4 for 3A4. Mixture prepared at RT but kept on ice during automated run.
RT incubation in auxilliary plate hotel for 1A2, 2D6, and 3A4; 37C for 2C9 and 2C19.
Keywords: P450, CYP1A2, CYP2C19, CYP2C9, CYP2D6, CYP3A4, Luciferase, MLSMR, MLSCN, NIH Roadmap, qHTS, NCGC
Consider `C=C(C)[C@H]1CN[C@H](C(=O)O)[C@@H]1CC(=O)O`, for which the AC50 entry was “inactive”.
Turning to `CCc1cc2c(nc1CC)CCN(CC/C(C)=N/OC)C2`, the activity, negative = inhibition is -0.582% [at 11.4 µM] (inactive).
As for `CC(C)C(=O)Nc1ccc([N+](=O)[O-])c(C(F)(F)F)c1`, the AC50 was 0.316 µM (active).
`C[C@H](CC(C#N)(c1ccccc1)c1ccccc1)N1CCCCC1`: the activity, negative = inhibition is 7.09% [at 2.29 µM] (inactive).
For `C[C@H]1CN(C2CCC(C#N)(c3ccc(F)cc3)CC2)CC[C@@]1(C(=O)O)c1ccccc1` (stereo partly specified), the activity, negative = inhibition was -0.959% [at 25.6 µM] (inactive).
For `NC(=O)CN1CCCC1=O`, the AC50 result is “inactive”.
On to `NC[C@@H](CC(=O)O)c1ccc(Cl)cc1`, for which the AC50 entry was “inactive”.
With `CC1=C(CC[C@H](C)CO)O[C@@H]2C[C@@H]3[C@H]4CC[C@H]5C[C@@H](O)CC[C@]5(C)[C@@H]4CC(=O)[C@@]3(C)[C@@H]12`, the activity, negative = inhibition was -21.1% [at 2.29 µM] (inactive).
On to `C[C@H](NC(C)(C)C)C(=O)c1cccc(Cl)c1`, for which the AC50 result was “inactive”.
As to `Cc1cc(OC(=O)CCCNC(=O)OC(C)(C)C)c2c3c(c(=O)oc2c1)CCC3`, the concentration at half-maximal activity (AC50) is 2.24 µM (active).
With `COc1ccc(C2SCC(=O)Nc3c2c(C)nn3C2CCOC(C)(C)C2)cc1` (stereo unspecified), the AC50 entry is “inactive”.
In the case of `N=C1c2ccccc2CN1NC(=O)c1ccc(Cl)cc1`, the AC50 result is “inactive”.
For `C[N+]12CCC(CC1)[C@@H](OC(=O)C(O)(c1ccccc1)c1ccccc1)C2`, the activity, negative = inhibition was 1.75% [at 25.6 µM] (inactive).
For `COc1ccc2[nH]cc(CCN)c2c1`, the concentration at half-maximal activity (AC50) is 1.58 µM (active).
With `Cc1ccccc1OCCN=Cc1c(O)n(C)c(=O)n(C)c1=O`, the AC50 is 12.6 µM (active).
In the case of `c1ccc2c(N3CCNCC3)cccc2c1`, the AC50 is 10 µM (active).
In the case of `CC(=O)OC1N=C(c2ccccc2)c2cc(Br)ccc2N(C)C1=O` (stereo unspecified), the AC50 entry was “inactive”.
For the compound `CCCCc1ccc(-c2nc(NC(=O)C3C4CCC(O4)C3C(=O)O)sc2C)cc1` (stereo unspecified), the AC50 was 15.8 µM (active).
Turning to `OC(c1ccccc1)(c1ccccc1)C1CCCN1` (stereo unspecified), the AC50 is 15.8 µM (active).
For `O=C(O)CCCc1ccc(N(CCCl)CCCl)cc1`, the AC50 result was “inactive”.
The same measure, in the same setting: with `C[N+]1(C)CCN(c2ccccc2)CC1` the entry was “inactive”; with `COc1cc(OC)c(/C=C2/C(=O)Nc3ccccc32)c(OC)c1`, 0.501 µM (active); with `COC(=O)[C@@H](N)CCCN=C(N)N[N+](=O)[O-]`, “inactive”.
For the compound `CN1C(=O)c2ccccc2Sc2ccc(C(=O)N3CCC4(CC3)OCCO4)cc21`, the AC50 entry was “inactive”.
Consider `CC(C)CN1CC2(CCN(C(=O)Oc3ccccc3)CC2)C1`, for which the AC50 result is “inactive”.
Turning to `O=C(C1CC(=O)N(C2CCCC2)C1)N1CCC2(CC1)OCCO2` (stereo unspecified), the AC50 entry was “inactive”.
For `CN(C)C=C1C(=O)N(C2CCCCC2)C(=O)N(C2CCCCC2)C1=O`, the AC50 result is “inactive”.
In the case of `CN1C(=O)CCS(=O)(=O)[C@H]1c1ccc(Cl)cc1`, the AC50 result was “inactive”.
As to `CC(O)(CS(=O)(=O)c1ccccc1)C(=O)Nc1cccc(C(F)(F)F)c1` (stereo unspecified), the AC50 entry is “inactive”.
The same measure, in the same setting: as for `Cc1ccc(S(=O)(=O)NCC2CCC(C(=O)N3CCC4(CC3)OCCO4)CC2)cc1` (stereo unspecified), the entry is “inactive”; as for `CC(C)N(CC[C@@](C(N)=O)(c1ccccc1)c1ccccn1)C(C)C`, “inactive”.
As to `C[C@]12CC[C@H](O)C[C@@H]1CC[C@H]1[C@H]2CC[C@]2(C)C(=O)CC[C@@H]12`, the AC50 result is “inactive”.
Regarding `CN(C)C(=O)Oc1cccc([N+](C)(C)C)c1`, the AC50 entry is “inactive”.
Turning to `O=C1C2CCN(CC2)C1(CO)CO`, the activity, negative = inhibition was -15.4% [at 11.4 µM] (inactive).
Turning to `CC[N+](CC)(CC)CCOc1cccc(OCC[N+](CC)(CC)CC)c1OCC[N+](CC)(CC)CC`, the AC50 entry was “inactive”.
In the case of `OC1(c2ccc(F)cc2)CCNC1` (stereo unspecified), the AC50 result was “inactive”.
Turning to `CN1C(=O)C(C2c3ccccc3C(=O)N2Cc2ccc([N+](=O)[O-])cc2)C(=O)N(C)C1=O` (stereo unspecified), the AC50 result is “inactive”.
As to `N[C@@]1(C(=O)O)CC[C@H](C(=O)O)C1`, the AC50 entry was “inactive”.
In the case of `CCCCn1c(O)c(C=NCCN2CCCCC2)c(=O)[nH]c1=O`, the AC50 entry is “inactive”.
Consider `c1csc(CN2CCC3(CCNCC3)CC2)n1`, for which the AC50 result is “inactive”.
On to `CN1C(=O)C(=Cc2ccc(N3CCCCC3)o2)C(=O)N(C)C1=S`, for which the AC50 was 1.58 µM (active).
As for `NC(=O)CN1C[C@@H](O)CC1=O`, the AC50 result is “inactive”.
For `C[C@H]1CC[C@]2(OC1)O[C@@H]1C[C@@H]3[C@@H]4CC[C@H]5C[C@@H](O)CC[C@]5(C)[C@@H]4CC(=O)[C@@]3(C)[C@H]1[C@@H]2C`, the AC50 entry was “inactive”.
Consider `N#C/C(=C\c1ccc(O)c(O)c1)C(=O)NCCCNC(=O)/C(C#N)=C/c1ccc(O)c(O)c1`, for which the AC50 entry was “inactive”.
In the case of `C[C@@]12CC(=O)[C@H]3[C@@H](CCC4=CC(=O)CC[C@]43C)[C@H]1CCC2=O`, the AC50 result is “inactive”.
On to `C[C@H](N)[C@@H](O)c1ccccc1`, for which the AC50 entry was “inactive”.
Take `CNCC/C=C\c1cccnc1`: the AC50 result is “inactive”.
Take `CC(C)[C@]1(O)[C@@H](OC(=O)c2ccc[nH]2)[C@]2(O)[C@@]3(C)C[C@@]4(O)O[C@@]5([C@H](O)[C@@H](C)CC[C@]35O)[C@]2(O)[C@]41C`: the activity, negative = inhibition is -17.2% [at 2.29 µM] (inactive).
With `CC(=O)OCC(=O)[C@@H]1CC[C@H]2[C@H]3CC[C@H]4C[C@@H](O)CC[C@]4(C)[C@@H]3C(=O)C[C@@]12C`, the activity, negative = inhibition was -3.59% [at 25.6 µM] (inactive).
Regarding `CC(=O)Nc1ccccc1C(=O)OCc1ccc(C(=O)c2ccccc2)cc1`, the AC50 entry is “inactive”.
For `CCC[C@@H]1CC2=CC(=O)CC[C@]2(C)[C@@H]2CC[C@@]3(C)[C@H](CC[C@]3(O)CCC(=O)O)[C@H]12`, the AC50 entry is “inactive”.
As to `CN1CCCC2(CCN(C(=O)c3ccncc3)CC2)C1`, the AC50 entry is “inactive”.
The same measure, in the same setting: with `CC(C)(C)CC(=O)NC(=S)Nc1ccccc1C(F)(F)F` the figure was 11.2 µM (active).
As to `CCOc1ccc2c(c1)C(C)=CC(C)(C)N2`, the AC50 is 5.01 µM (active).
For `NCC[C@H](O)C(=O)N[C@H]1C[C@@H](N)[C@@H](O[C@H]2O[C@@H](CN)[C@@H](O)[C@@H](O)[C@@H]2N)[C@@H](O[C@H]2O[C@@H](CO)[C@@H](O)[C@@H]2O)[C@@H]1O`, the AC50 entry was “inactive”.
For the compound `C[N+]1([O-])[C@H]2CC[C@H]1CC(OC(=O)[C@@H](CO)c1ccccc1)C2` (stereo partly specified), the activity, negative = inhibition is 0.783% [at 2.29 µM] (inactive).
As to `CC(C(=O)c1c[nH]c2ccccc12)N1CCSCC1` (stereo unspecified), the concentration at half-maximal activity (AC50) is 15.8 µM (active).
Regarding `NCCc1c[nH]c2ccccc12`, the AC50 is 3.16 µM (active).
Consider `COc1cc(/C=N/NC(=O)CN2CC(c3ccccc3)CC2=O)ccc1OC(=O)N(C)C` (stereo unspecified), for which the AC50 result is “inactive”.
For the compound `NC[C@H](O)c1ccc(O)cc1`, the AC50 entry is “inactive”.
The same measure, in the same setting: as for `C[C@@H]1O[C@H](O[C@@H]2CC[C@@]3(C=O)[C@H]4CC[C@@]5(C)[C@@H](C6=CC(=O)OC6)CC[C@@]5(O)[C@@H]4CC[C@]3(O)C2)C[C@H](O)[C@@H]1O`, the entry is “inactive”.
